Measurements from PubChem BioAssay AID540296 (Southern Research Specialized Biocontainment Screening …, 2011).
Results with a measured potency or affinity are listed apart. Calls of active or inactive are those of the source. How the calls were made is not given here.

Test: MDCK cell cytotoxicity, dose response, cytotoxicity control (AID 540296)

Structure (SMILES)	outcome
Cc1ccc(N2C(=O)C(CC(=O)Nc3cccc(F)c3)N(C3CC3)C2=O)cc1 (configuration not stated)	inactive
CN(C)c1cccc2c(C=C(C#N)C#N)ccc(N(C)C)c12	inactive
